HPGD block: HPGD (human) dehydrogenase inhibition | 4.3% of 150,000 active | P15428 | Potency, µM, for the others: at the highest dose activity change, negative = inhibition, actives largely listed as inhibitors | purified HPGD, NADH fluorescence kinetic, PGE2 substrate; active = well fitted inhibition curve with a large enough effect, not every such curve was filed as active; inconclusive = small, poorly fitted or top-dose-only effect, or another doubt; inactive = no such curve, though single readings can be large or run the other way
Target sequence (P15428 whole entry, looked up): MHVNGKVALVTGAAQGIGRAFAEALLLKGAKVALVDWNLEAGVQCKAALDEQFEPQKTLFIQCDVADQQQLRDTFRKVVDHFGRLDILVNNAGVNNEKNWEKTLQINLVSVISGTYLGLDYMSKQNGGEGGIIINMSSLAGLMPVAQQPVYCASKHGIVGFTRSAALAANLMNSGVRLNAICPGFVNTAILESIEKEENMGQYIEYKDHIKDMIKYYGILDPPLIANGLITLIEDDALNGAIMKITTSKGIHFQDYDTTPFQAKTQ
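NADH formation kinetics: reaction with 30 uM PGE2 and 1 mM NAD+ (final), 20 nM enzyme, Tris-HCl pH 8 with Tween 20, after 15 min compound preincubation at room temperature. Fluorescence change, last versus first of five reads.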
ALDH1A1 block: blocks purified human ALDH1A1 activity | 7.3% of 220,000 active | Potency, µM (series often up to 75.3 µM), for inactives: top-dose activity, negative = inhibition, actives largely listed as inhibitors | P00352 | Purified ALDH1A1, NADH fluorescence, propionaldehyde substrate; active = well fitted inhibition curve with a large enough effect, not every such curve was filed as active; inconclusive = small, poorly fitted or top-dose-only effect, or another doubt; inactive = no such curve, though single readings can be large or run the other way;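 note: plate controls were no enzyme wells and a reference inhibitor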
Tau fibril ThT: tau fibrillization inhibition (ThT binding); recombinant tau K18 P301L, heparin-induced fibrillization, ThT fluorescence; Potency, µM (top dose mostly 57.4 µM), for inactives: top-dose activity, negative = inhibition, usual class: inhibitors; P10636; 2.1% of 270,000 active; AID 1460; note: nearly all actives have a fitted effect of over 55% in size
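Using a mix of unlabeled (15 uM) and Alexa 594-labeled (0.24 uM) tau K18 P301L, heparin-triggered fibrillization over 6 hr at 37 C was scored by ThT fluorescence.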
KDM4E inh: blocks human JMJD2E demethylase activity; JMJD2E catalytic domain, FDH-coupled NADH fluorescence (FDH is formaldehyde dehydrogenase); Potency, µM (highest dose often 57.1 µM), for inactives: top-dose activity change, negative = inhibition, most hits filed as inhibitors; 1.6% of 230,000 active; AID 2147; active = well fitted inhibition curve with a large enough effect, not every such curve was filed as active; inconclusive = small, poorly fitted or top-dose-only effect, or another doubt; inactive = no such curve, though single readings can be large or run the other way;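 note: 0% = wells with enzyme and -100% = buffer wells without enzyme; nearly all actives have a fitted effect of over 50% in size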
Target sequence (B2RXH2 1-337 limits assumed): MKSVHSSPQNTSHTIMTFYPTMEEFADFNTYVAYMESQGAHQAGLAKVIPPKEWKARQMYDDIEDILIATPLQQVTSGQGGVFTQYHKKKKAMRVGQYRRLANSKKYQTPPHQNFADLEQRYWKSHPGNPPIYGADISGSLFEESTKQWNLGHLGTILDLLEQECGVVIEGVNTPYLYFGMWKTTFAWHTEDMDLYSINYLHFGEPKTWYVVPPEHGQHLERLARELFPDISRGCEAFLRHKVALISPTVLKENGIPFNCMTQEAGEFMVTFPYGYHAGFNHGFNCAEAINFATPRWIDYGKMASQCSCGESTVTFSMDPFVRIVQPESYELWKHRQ
Tau fluor cs: counter-screen for tau fibril formation inhibitors | AID 1463 | Potency, µM (highest dose often 57.7 µM), inactives show at the highest dose activity change, negative = decrease | 0.93% of 280,000 active | tau K18 P301L Alexa594 fluorescence, heparin fibrillization; note: nearly all actives have a fitted effect of over 55% in size
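Human tau K18 P301L (15 uM unlabeled, 0.24 uM Alexa 594-labeled) in 100 mM sodium acetate pH 7 with 20 uM heparin, 6 hr at 37 C. ThT 30 uM added, 1 hr ambient; Alexa 594 FP and total fluorescence read at 555/632 nm.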
Tau FP inhib: blocks human tau fibril formation measured by polarization; P10636; K18 P301L tau heparin fibrillization, Alexa594 FP, 6 h; Potency, µM (top dose mostly 57.7 µM), without a hit: at the highest dose activity, negative = inhibition, actives largely listed as inhibitors; 0.39% of 280,000 active; AID 1468; note: nearly all actives have a fitted effect of over 55% in size
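Quantitative HTS format: compounds meet 15 uM recombinant K18 P301L tau and Alexa 594-tau tracer in 100 mM sodium acetate pH 7; 20 uM heparin triggers fibrillization at 37 C over 6 hr; FP gives the signal.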
The depositor's hits bear a star; u = inconclusive; x = not tested or not shown; [ ] = another dose, or the depositor's remark. Shown are actives, neighbours in structure and some others; about 9.9% of the full set was active somewhere. Unless noted, calls come from the whole dose curve; as a rule, active = well fitted curve in the direction sought with a large enough effect; inconclusive = small, poorly fitted or top-dose-only effect, or another doubt; inactive = no such curve, though single readings can be large; an effect the other way counts as inactive or inconclusive. Unless noted, % is set by controls: 0 for no effect and ±100 for the full control effect; potency is the fitted concentration of half-maximal effect.

SMILES	HPGD block	ALDH1A1 block	Tau fibril ThT	KDM4E inh	Tau fluor cs	Tau FP inhib
CCC(C)Sc1nc2c(c(=O)[nH]c(=O)n2C)n1CCc1ccccc1 (stereo unspecified)	-16%	u	-8%	7%	-3%	2%
COc1ccc(/C=c2\sc3nc(-c4ccccc4OC)nn3c2=O)c(OC)c1	u	9%	u	6%	-6%	-1%
COc1ccc(NC(=O)C(C)Sc2cc(-c3ccccc3)nc(C)n2)cc1Cl (stereo unspecified)	x	x	-9%	x	-28%	-9%
COc1ccc(OC)c(/C=N/N=C2\SCC(=O)N2Cc2ccco2)c1	-15%	5µM*	-4%	u	u	u
CC(C)NC(=O)c1sc2nc(-c3cccs3)cc(-c3cccs3)c2c1N	u	u	u	-6%	-24%	1%
COc1ccc(Nc2nc(-c3cc4cccc(OC)c4oc3=O)cs2)cc1	-12%	22µM*	u	u	u	11%
CCOC(=O)c1sc(=S)n(-c2ccc(C)cc2)c1N	x	14µM*	u	-8%	-26%	-5%
CCN(CC)C(=O)c1ccc(C)c(Br)c1	18µM*	7%	-3%	4%	2%	-2%
O=C(c1ccccc1)c1cc(Cl)ccc1N1C(=O)C=CC1=O	x	10µM*	11%	5%	-1%	-9%
C/C(Cc1ccccc1)=N/NC(=O)CCCC(=O)N/N=C(/C)Cc1ccccc1	x	1%	-12%	30%	-8%	-12%
O=C(c1ccccc1)N1CCCCC(S(=O)(=O)c2ccc3ccccc3c2)C1=O (stereo unspecified)	-5%	10µM*	-3%	-4%	-10%	-2%
CCN1C(=O)/C(=C2\SC(=S)N(NC(=O)c3ccccc3O)C2=O)c2ccccc21	x	x	20µM*	25µM*	20µM*[quencher]	u
Cc1ccsc1/C=N/n1c(-c2ccccn2)n[nH]c1=S	28µM*	u	-4%	-4%	-12%	5%
O=C1C2ON(c3ccccc3)C(c3ccncc3)C2C(=O)N1c1ccc(Br)cc1 (stereo unspecified)	x	u	-4%	6%	-3%	-1%
O/N=C\c1ccccc1Oc1ccc(F)cc1	x	22%	3%	-3%	-3%	-3%
COc1ccc(S(=O)(=O)NC2CC(C)(C)NC(C)(C)C2)cc1C(C)C	x	x	x	12%	u	-9%
CCOC(=O)CCCCC(=O)c1[nH]c(=O)[nH]c1CSc1nc(-c2ccccc2)c(C#N)c(=O)[nH]1	20µM*	7.9µM*	u	-12%	-5%	-6%
CN(C)CCNc1c(N)c(=O)oc2ccccc12	x	-9%	11%	-7%	11%[2.34 µM]	11%[2.34 µM]
Cc1nnc(NC(=O)c2ccccc2)s1	x	x	3%	x	2%	-6%
O=[N+]([O-])c1ccc(N2CCOCC2)cc1N1CCCCC1	x	5.6µM*	u	-6%	2%	1%
Cc1cccc2cc(CN(Cc3nnnn3Cc3ccco3)C3CCCC3)c3nnnn3c12	u	u	-23%	u	-10%	4%
CS(=O)(=O)N1CCc2cc(C(=O)N3CCCCC3)ccc21	3.2µM*	-12%	-3%	-2%	-9%	-11%
O=c1cc(CSc2nnnn2-c2ccccc2)nc2nc[nH]n12	-22%	u	9%	-1%	3%	-3%
O=C(NCCCNc1ccc([N+](=O)[O-])cc1)C(F)(F)F	20µM*	u	8%	5%	6%	4%
CCC(=O)Nc1ccc(C(=O)CSc2nnc(-c3ccccc3F)n2CCc2ccccc2)cc1	-6%	22µM*	1%	7%	-21%	13%
SMILES	HPGD block	ALDH1A1 block	Tau fibril ThT	KDM4E inh	Tau fluor cs	Tau FP inhib
Cc1ccc(/C=C/C2=Cc3c(sc(NC(=O)CSc4n[nH]c(N)n4)c3C#N)C(C)(C)C2)o1	u	0.79µM*	u	-9%	-28%	u
COc1ccc(S(=O)(=O)Nc2cc(C(=O)NC3CCCCCC3)ccc2N2CCOCC2)cc1	-11%	3.5µM*	-19%	-14%	-17%	8%
O=C(CCc1ccc(S(=O)(=O)NCc2ccccc2)cc1)NCC1CCCO1 (stereo unspecified)	-6%	-1%	8%	-19%	14%	2%
COc1ccc(NC(=O)Cn2c(=O)n(Cc3ccccc3OC)c(=O)c3cccnc32)cc1Cl	x	x	20%	x	-27%	25µM*
Cc1nc2cccnc2n1-c1cccc(C(=O)N2CCN(c3cccc(Cl)c3)CC2)c1	x	x	-12%	x	-14%	2%
COc1ccc(S(=O)(=O)N2CCCN(CC(=O)Nc3ccc(OC)c(Cl)c3)CC2)cc1	-16%	1.6µM*	u	-14%	-29%	-3%
CCOc1cc(C(c2c(C)[nH][nH]c2=O)c2c(C)[nH][nH]c2=O)ccc1OC(=O)c1cccc([N+](=O)[O-])c1	-10%	-2%	u	-24%	u	-8%
CC(C)(C)n1cnnc1Sc1ncccc1[N+](=O)[O-]	x	x	x	14%	0%	0%
Oc1ccc(-c2csc(Nc3ncccn3)n2)cc1	x	13%	u	5%	-28%	11%
c1ccc(-n2nnnc2SCCCSc2nc3ccccc3s2)cc1	11µM*	1.3µM*	-22%	-5%	-25%	-6%
O=C(CSc1nnnn1-c1ccccc1)N1CCCc2ccccc21	-7%	7.9µM*	-12%	3%	-20%	-8%
Cc1cc(/C=C/c2ccc3cc(N(C)C)ccc3[n+]2C)c(C)n1-c1ccccc1	-13%	-9%	x	u	x	-13%
CCOC(=O)c1sc2nc3c(SCCC#N)cc(C(=O)c4cc(F)ccc4O)cn3c(=O)c2c1C	-11%	-12%	u	u	u	-16%
CC1Cc2ccccc2N1C(=O)Cn1cnc2ccccc21 (stereo unspecified)	x	6%	1%	0%	5%	-3%
CC(=O)N1C(=O)/C(=C2\SC(=S)N(c3c(C)n(C)n(-c4ccccc4)c3=O)C2=O)c2ccccc21	-4%	10µM*	u	2%	-16%	-15%
COc1ccc2c(c1)C(=NN)c1cc(OC)ccc1-2	u	11%	10µM*	0%	u	0%
COc1ccc(C2CC(c3ccc(Br)cc3)=NN2C(=O)c2cccnc2)cc1 (stereo unspecified)	-12%	2%	-15%	-8%	-10%	2%
Oc1cccc(/C=N/N(Cc2ccccc2)c2ccccc2)c1	x	-13%	u	-22%	13µM*[quencher]	u
COc1ccccc1CCNC(=O)Cc1c(C)c2ccc(O)cc2oc1=O	x	x	-11%	x	-13%	-5%
Nc1nnc(CCS(=O)(=O)c2ccc(Cl)cc2)s1	-7%	7%	-5%	0%	5%	2%

Bioassay records from PubChem BioAssay.
